Screening results as filed in PubChem BioAssay.
IL-1B inflam inh: inhibitors of inflammasome signaling (IL-1 beta secretion); AID 743279; activity change, % at 57.5 µM; actives 4.7% (n = 360,000); THP-1 LPS/ATP IL-1B secretion, AlphaLISA, 16 h; stronger effect = lower value; in the data active means activity change below about -50%; inconclusive means mostly about -30% to -49%; further: on the % scale 0 is the no-effect control and ±100 the full control effect
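Secreted IL-1B measured by AlphaLISA bead assay after 16 h compound exposure of THP-1 cells; compounds (final up to 57.5 uM) added 1 h before LPS (250 ng/mL) and ATP (1.25 mM) stimulation; lower signal means less secretion.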
ATXN viability: cell viability loss in ATXN counter-screen; S2 cells (HEK-293 line with an ATXN2-luciferase reporter) viability, CellTiter-Fluor protease fluorescence, 24 h; Potency, µM (highest dose often 56.7 µM), most hits filed as cytotoxic; actives 0.49% (n = 400,000); AID 651635; further: potency means the concentration at half of the fitted maximal effect; nearly all actives have a fitted effect of over 40% in size
TGFb SMAD3 inh: TGF-b pathway inhibition | Potency, µM (top dose mostly 46.1 µM), inactives show at the highest dose activity, negative = inhibition, most hits filed as inhibitors | AID 588855 | HepG2 CAGA-GFP TGF-b/SMAD3 reporter, GFP fluorescence, 18 h; TGF-beta stimulated, 500 pg/mL final | actives 1.2% (n = 410,000); further: potency means the concentration at half of the fitted maximal effect; on the % scale 0 is the no-effect control and ±100 the full control effect; nearly all actives have a fitted effect of over 65% in size
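HEPG2 CAGA-GFP cells (1000/well, DMEM with 1% FBS) were pre-incubated 2 h at 37 degrees C, given compound by pin tool, then stimulated with TGF-beta at 500 pg/mL final for 18 h before per-cell GFP fluorescence imaging.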
HepG2 tox: kills HepG2 cells in TGF-b inhibitor counter-screen. HepG2 CAGA-GFP viability, ATP luminescence, 18 h. Potency, µM (top dose mostly 46.1 µM), for inactives: top-dose activity change, negative = cytotoxicity, usual class: cytotoxic. actives 0.76% (n = 410,000); further: potency means the concentration at half of the fitted maximal effect
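CellTiter-Glo luminescence gave cytotoxicity after 18 hours at 37 degrees C. The cells were HepG2 CAGA-GFP in 1% FBS DMEM, stimulated with 500 pg/mL TGF-beta after compound addition. %Activity was normalised to no-cell wells (complete cell-killing) and DMSO (no toxicity), and curves were fitted and classified.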
ATXN2 expr inh: ATXN2 expression inhibition; HEK-293 ATXN2-luciferase reporter, luminescence, 24 h; Potency, µM (titrated, usually from 57 µM), for inactives: top-dose activity change, negative = inhibition, usual class: inhibitors; actives 0.72% (n = 360,000); AID 1745845; further: potency means the concentration at half of the fitted maximal effect; on the % scale 0 is the no-effect control and ±100 the full control effect; nearly all actives have a fitted effect of over 55% in size
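ATXN2-luciferase reporter cells (luciferase flanked by upstream and downstream ATXN2 gene portions) were treated 24 h at 37 °C with compounds at up to 57 uM. SteadyGlo luminescence gave expression; GF-AFC fluorescence gave viability.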
* = called active by the depositor; i = inactive; ? = inconclusive; . = not tested or not shown; ! = not confirmed by another sample; [ ] = remark or other dose. Rows were chosen to be rich in hits. Some 5.7% of all compounds tested hit in one or more screens of this group. Unless noted, the call rests on the fitted dose curve; in most records, active means well fitted curve in the direction sought with a large enough effect; inconclusive means small, poorly fitted or top-dose-only effect, or another doubt; inactive means no such curve, though single readings can be large; an effect the other way counts as inactive or inconclusive.

SMILES	IL-1B inflam inh	ATXN viability	TGFb SMAD3 inh	HepG2 tox	ATXN2 expr inh
Cc1[nH]nc(Nc2ccc(C(C)C)cc2)c1[N+](=O)[O-]	-51*	?	?	-31%	55%
CC(C)[C@H](NC(=O)OC(C)(C)C)c1nnc(S(=O)(=O)Cc2c(F)cccc2Cl)o1	?	.	11µM*	20µM*	?
CCc1ccccc1N1CC(c2nc3ccccc3n2CCCCOc2ccccc2OC)CC1=O (stereo unspecified)	.	i	-11%	-88%	-22%
CC(C)C[C@H]1CN([C@@H](Cc2ccc(O)cc2)CN2CCC[C@H]2CN2C(=O)C(=O)NC[C@@H]2Cc2ccccc2)C(=O)C(=O)N1CC1CCCCCC1	-82*	?	.	.	?
COc1cc(C(=O)NC(c2ccccc2Cl)c2cc(Cl)c3cccnc3c2O)cc(OC)c1OC (stereo unspecified)	.	.	?	-7%	.
CC1=C(c2ccc(C)cc2)S(=O)(=O)NC1=NCc1cccc(F)c1	.	.	-19%	-19%	.
O=C(Nc1cccc(Cl)c1)c1ccc2c(=O)n3c(nc2c1)CCCCC3	-74*	?	-28%	-22%	8%
Cn1cnc2c(N/N=C/c3cccs3)ncnc21	-91*	?	-18%	-5%	-20%
O=C(COc1ccccc1C(=O)OCC(=O)Nc1cccc2ccccc12)Nc1ccc(Br)cc1	.	.	7%	2%	.
Cc1ccc(S(=O)(=O)NCC(=O)N/N=C/c2ccc(Cl)cc2Cl)cc1	?	?	?	-51%	9%
Cc1nc(NCc2ccc3c(c2)OCO3)c2oc3ccccc3c2n1	-52*	i	?	-30%	-27%
Cc1ccc(Cn2c(=O)c3c(nc4n3CCN4c3cc(C)cc(C)c3)n(C)c2=O)cc1	.	.	7%	2%	.
CCN1CCN(S(=O)(=O)c2ccc(Cl)c(C(=O)Nc3ccccc3N3CCOCC3)c2)CC1	-8	i	-10%	-26%	-11%
COc1ccc(CC2C(=O)Nc3ccc(Br)cc32)cc1OC (stereo unspecified)	.	.	-19%	16µM*	.
S=C(Nc1ccccc1)Nc1ccc(Cl)cc1Cl	-1	i	2%	-18%	49%
CCN(CC)c1ccc(NC(=O)CN2C(=O)c3cccnc3Oc3ccccc32)c(C)c1	.	.	-4%	-27%	.
CCOC(=O)c1c(CSc2ccc(C)cc2)n(C)c2cc(Br)c(O)c(CN(C)C)c12	0	?	?	-52%	-38%
O=C(CBr)c1ccc(Oc2ccc(C(=O)C[n+]3ccccc3Cl)cc2)cc1	.	.	?	-27%	.
COC(=O)c1ccc(NC(=O)Nc2ccc(F)c(Cl)c2)cc1	-89*	?	?	-47%	?
O=C(COc1ccc(Br)cc1)N1CCOCC1	-7	i	-3%	-24%	6%
CCN(CC)S(=O)(=O)c1cccc(C(=O)N/N=C/c2ccc([N+](=O)[O-])o2)c1	-89*	i	?	-35%	-39%
O=C(/C=C/c1ccccc1)NNC(=O)C1CC1	-17	i	14µM*	-102%	8%
CCN1C(=NCc2cccc(Cl)c2)N[C@@H](c2cccc(C(F)(F)F)c2)C(C(=O)OC)=C1C	.	.	14µM*	-79%	.
Cc1cc(NC(=O)COC(=O)c2c(C)noc2C)ccc1Br	8	i	0%	-2%	4%
NC(Cc1ccc(F)cc1)c1csc(Nc2cc(Oc3ccccc3)ncn2)n1 (stereo unspecified)	-75*	28µM*	?	13µM*	?
SMILES	IL-1B inflam inh	ATXN viability	TGFb SMAD3 inh	HepG2 tox	ATXN2 expr inh
NC1=NC(=Nc2ccccc2)c2ccccc21	?	?	-1%	-16%	?
CN1CCN(c2oc(-c3ccccc3F)nc2S(=O)(=O)c2ccc(Cl)cc2)CC1	-73*	i	25%	-11%	-7%
CO[C@H]1C[C@H](O[C@H]2[C@H](C)[C@@H](O[C@@H]3O[C@H](C)C[C@H](N(C)C)[C@H]3O)[C@@H](C)C[C@]3(CO3)C(=O)[C@H](C)[C@@H](O)[C@@H](C)[C@@H](C)OC(=O)[C@@H]2C)O[C@@H](C)[C@@H]1O	.	i	.	.	.
COc1ccnc(Oc2cccc(C(F)(F)F)c2)c1C(=O)N/C=N/OCc1ccccc1F	-59*	i	-23%	-23%	?
Cc1ccc(-c2cn3cccnc3n2)cc1NC(=O)c1ccc(Br)o1	?	i	17%	-6%	0%
C/C=C(/CC[C@@H](C)[C@H]1CC[C@H]2C3=CC[C@H]4[C@H](C)[C@@H](O)CC[C@]4(C)[C@H]3CC[C@]12C)C(C)C	.	i	.	.	.
COc1ccc(C(=O)CCc2ccccc2)cc1	-52*	i	-2%	6%	60%
CCOc1ccccc1NC(=O)c1c(NCc2cccs2)sc2c1CCCCC2	.	?	18µM*	-48%	?
COc1ccc(CN2CC[C@H]3C=CC[C@@H](C(=O)Nc4ccccc4)[C@H]3C2=O)cc1OC	.	.	-13%	0%	.
COc1ccc(CCC(=O)O)cc1	.	.	2%	-3%	.
CS(=O)(=O)c1nc(S(=O)(=O)c2ccc(Cl)cc2)c(N2CCCCC2)s1	-63*	i	2%	2%	-18%
COc1ccc(C)cc1N(C(=O)c1snc(C(N)=O)c1N)C(C(=O)NC1CCCCC1)c1ccc(C)o1 (stereo unspecified)	-55*	i	?	6%	-6%
OC1CCCC1NCc1ccnc2cc(Cl)ccc12 (stereo unspecified)	-4	?	27%	1%	?
CN(/N=C/c1ccccc1Cl)c1ncc(Cl)cc1C(F)(F)F	32	i	0%	-13%	21%
CCN1CCN(c2ccc(S(=O)(=O)N3CCCCC3)cc2NC(=O)c2cccc(C(F)(F)F)c2)CC1	-72*	i	-1%	7%	-6%
CC(=O)SC(C[N+](=O)[O-])c1cn(C(C)=O)c2ccccc12 (stereo unspecified)	-82*	?	?	-56%	?
COc1ccc(C[C@H]2CN3C(=NC[C@@H]3C(C)C)N2CCNC(=O)CCC2CCCCC2)cc1	-56*	?	-4%	-1%	-21%
Clc1ccc(CSc2nnc(-c3c[nH]c4ccccc34)o2)cc1	3	i	16µM*	-69%	-25%
